Experimental data published in PubChem BioAssay AID1159580 (chemical genetic matrix, 2015).
In all, about 5,500 compounds went through this assay and about 2,000 (36%) were called active. Roughly 18% stayed inconclusive and do not appear here. Cut-off read from the data, not from the text of the source: active = normalized growth mostly below about 0.91 (no sharp cut-off); inconclusive = no clear call, values can overlap the other calls; inactive = mostly above about 0.92. This is one part of the list.

Assay: chemical genetic growth profiling, strain panel (AID 1159580);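 note: tested at 20 µM; growth read once vehicle control cultures reached saturation at 30 °C; 1 = growth at the plate median or of vehicle wells; lower values mean less growth of the strain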
Conditions: growth OD

Measured: normalized growth

O=c1cc[nH]c(=S)[nH]1
inactive: S. cerevisiae deletion strains, locus YJR075W, strain HOC1, hits give low values 1.03 | S. cerevisiae deletion strains, locus YKL009W, strain mrt4, hits give low values 1.04 | S. cerevisiae deletion strains, locus YKL068W, hits give low values 1 | S. cerevisiae deletion strains, locus YKL085W, strain MDH1 (second series), hits give low values 1.01 | S. cerevisiae deletion strains, locus YKL085W, strain MDH1, hits give low values 1.01 | S. cerevisiae deletion strains, locus YKL160W, strain elf1, hits give low values 1.06 | S. cerevisiae deletion strains, locus YKL190W, strain CNB1, hits give low values 1.02 | S. cerevisiae deletion strains, locus YKR001C, strain vps1, hits give low values 1.05 | S. cerevisiae deletion strains, locus YKR026C, strain gcn3, hits give low values 1.01 | S. cerevisiae deletion strains, locus YKR091W, strain srl3, hits give low values 1 | S. cerevisiae deletion strains, locus YLL001W, strain dnm1, hits give low values 1.04 | S. cerevisiae deletion strains, locus YLL026W, hits give low values 0.999 | S. cerevisiae deletion strains, locus YLL041C, strain sdh2, hits give low values 1.01 | S. cerevisiae deletion strains, locus YLR027C, strain aat2, hits give low values 1.02 | S. cerevisiae deletion strains, locus YLR039C, strain RIC1, hits give low values 1.09 | S. cerevisiae deletion strains, locus YLR058C, strain SHM2, hits give low values 1.02 | S. cerevisiae deletion strains, locus YLR102C, strain apc9, hits give low values 0.992 | S. cerevisiae deletion strains, locus YLR113W, strain HOG1, hits give low values 1.01 | S. cerevisiae deletion strains, locus YLR221C, strain rsa3, hits give low values 1.01 | S. cerevisiae deletion strains, locus YLR258W, strain gsy2, hits give low values 0.989 | S. cerevisiae deletion strains, locus YLR262C, strain YPT6 (second series), hits give low values 1.03 | S. cerevisiae deletion strains, locus YLR262C, strain YPT6, hits give low values 1.08 | S. cerevisiae deletion strains, locus YLR268W, strain sec22, hits give low values 1.05 | S. cerevisiae deletion strains, locus YLR320W, strain mms22, hits give low values 1.06 | S. cerevisiae deletion strains, locus YLR330W, strain CHS5, hits give low values 1.03 | S. cerevisiae deletion strains, locus YLR342W, strain FKS1 (second series), hits give low values 1 | S. cerevisiae deletion strains, locus YLR342W, strain FKS1, hits give low values 1.01 | S. cerevisiae deletion strains, locus YLR357W, strain rsc2, hits give low values 1.04 | S. cerevisiae deletion strains, locus YLR370C, strain arc18, hits give low values 0.997 | S. cerevisiae deletion strains, locus YLR371W, strain rom2, hits give low values 0.996 | S. cerevisiae deletion strains, locus YLR384C, strain iki3, hits give low values 1.01 | S. cerevisiae deletion strains, locus YLR418C, strain cdc73, hits give low values 1.03 | S. cerevisiae deletion strains, locus YML016C, strain PPZ1, hits give low values 1.02 | S. cerevisiae deletion strains, locus YML032C, strain rad52, hits give low values 1.05 | S. cerevisiae deletion strains, locus YML120C, strain ndi1, hits give low values 1.01 | S. cerevisiae deletion strains, locus YML124C, strain tub3, hits give low values 1.01 | S. cerevisiae deletion strains, locus YMR058W, strain fet3, hits give low values 1.01 | S. cerevisiae deletion strains, locus YMR078C, strain ctf18, hits give low values 1.02 | S. cerevisiae deletion strains, locus YMR125W, strain sto1, hits give low values 1.05 | S. cerevisiae deletion strains, locus YMR129W, hits give low values 0.999 | S. cerevisiae deletion strains, locus YMR205C, strain PFK2, hits give low values 1.05 | S. cerevisiae deletion strains, locus YMR223W, strain ubp8, hits give low values 0.992 | S. cerevisiae deletion strains, locus YMR231W, strain pep5, hits give low values 1.01 | S. cerevisiae deletion strains, locus YMR263W, strain SAP30, hits give low values 1.03 | S. cerevisiae deletion strains, locus YMR307W, strain GAS1, hits give low values 1.01 | S. cerevisiae deletion strains, locus YNL067W, strain RPL9B, hits give low values 1.03 | S. cerevisiae deletion strains, locus YNL071W, strain lat1, hits give low values 1.02 | S. cerevisiae deletion strains, locus YNL128W, strain TEP1, hits give low values 1.03 | S. cerevisiae deletion strains, locus YNL153C, strain GIM3, hits give low values 1.03 | S. cerevisiae deletion strains, locus YNL183C, strain NPR1, hits give low values 0.921 | S. cerevisiae deletion strains, locus YNL209W, strain ssb2, hits give low values 1 | S. cerevisiae deletion strains, locus YNL233W, strain BNI4, hits give low values 1.01 | S. cerevisiae deletion strains, locus YNL248C, strain rpa49, hits give low values 1.09 | S. cerevisiae deletion strains, locus YNL250W, strain rad50, hits give low values 1.01 | S. cerevisiae deletion strains, locus YNL271C, strain bni1, hits give low values 1.01 | S. cerevisiae deletion strains, locus YNL298W, strain CLA4, hits give low values 1.02 | S. cerevisiae deletion strains, locus YNL307C, strain MCK1, hits give low values 1.01 | S. cerevisiae deletion strains, locus YNL322C, strain KRE1 (second series), hits give low values 1.02 | S. cerevisiae deletion strains, locus YNL322C, strain KRE1, hits give low values 1.02 | S. cerevisiae deletion strains, locus YNR049C, strain mso1, hits give low values 1 | S. cerevisiae deletion strains, locus YNR052C, strain pop2, hits give low values 1 | S. cerevisiae deletion strains, locus YOL006C, strain TOP1, hits give low values 1.1 | S. cerevisiae deletion strains, locus YOL012C, strain htz1 1.32 | S. cerevisiae deletion strains, locus YOL147C, strain pex11, hits give low values 1.01 | S. cerevisiae deletion strains, locus YOR001W, strain rrp6, hits give low values 0.972 | S. cerevisiae deletion strains, locus YOR061W, strain CKA2, hits give low values 1.02 | S. cerevisiae deletion strains, locus YOR069W, strain VPS5, hits give low values 1.01 | S. cerevisiae deletion strains, locus YOR070C, strain gyp1, hits give low values 0.997 | S. cerevisiae deletion strains, locus YOR080W, strain dia2, hits give low values 1 | S. cerevisiae deletion strains, locus YOR083W, strain WHI5, hits give low values 1.06 | S. cerevisiae deletion strains, locus YOR106W, strain vam3, hits give low values 1.05 | S. cerevisiae deletion strains, locus YOR136W, strain idh2, hits give low values 1.01 | S. cerevisiae deletion strains, locus YOR144C, strain elg1, hits give low values 1.02 | S. cerevisiae deletion strains, locus YOR184W, strain ser1, hits give low values 1.03 | S. cerevisiae deletion strains, locus YOR231W, strain MKK1, hits give low values 1.01 | S. cerevisiae deletion strains, locus YOR265W, strain rbl2, hits give low values 1.02 | S. cerevisiae deletion strains, locus YOR270C, strain vph1, hits give low values 1.04 | S. cerevisiae deletion strains, locus YOR290C, strain snf2, hits give low values 1.04 | S. cerevisiae deletion strains, locus YOR316C, strain cot1, hits give low values 0.998 | S. cerevisiae deletion strains, locus YPL051W, strain arl3, hits give low values 1.05 | S. cerevisiae deletion strains, locus YPL055C, strain LGE1, hits give low values 1.06 | S. cerevisiae deletion strains, locus YPL078C, strain atp4, hits give low values 1.06 | S. cerevisiae deletion strains, locus YPL106C, strain sse1, hits give low values 1 | S. cerevisiae deletion strains, locus YPL240C, strain hsp82, hits give low values 1.01 | S. cerevisiae deletion strains, locus YPL241C, strain CIN2, hits give low values 1.01 | S. cerevisiae deletion strains, locus YPL256C, strain CLN2, hits give low values 1 | S. cerevisiae deletion strains, locus YPR119W, strain clb2, hits give low values 1 | S. cerevisiae deletion strains, locus YPR141C, strain kar3, hits give low values 1.01 | S. cerevisiae deletion strains, locus YPR163C, strain tif3, hits give low values 1.02 | S. cerevisiae deletion strains, locus YPR167C, strain met16, hits give low values 1.02 | S. cerevisiae deletion strains, strain wtn01, hits give low values 1.04 | S. cerevisiae strains, strain wild type, hits give low values 1.03
